Source: PubChem BioAssay AID651965 (National Center for Advancing Translational Sciences (NCATS), 2013)
About 6,400 (1.9%) of roughly 340,000 compounds were called active. Inconclusive results (about 4%) are left out. Shown is part of a subset that was picked to be rich in actives. Unmarked numbers belong to inactive results. Calls come from the whole dose curve; as a rule, active = well fitted falling curve with a large enough effect; inconclusive = small, poorly fitted or top-dose-only effect; inactive = no such curve, though single readings can be large or run the other way.

target: ATP-dependent Clp protease proteolytic subunit (Bacillus subtilis (strain 168)) (UniProt P80244); assay: qHTS Assay for Activators of ClpP; note: the source files actives as falling curves though it sought activators and does not explain the sign; nearly all actives have a fitted effect of over 65% in size; details: purified B. subtilis ClpP, FRET peptide cleavage, 20 min; series mostly up to 57.5 µM; activity change, negative = active: at the top concentration
Sequence (P80244 whole entry, looked up): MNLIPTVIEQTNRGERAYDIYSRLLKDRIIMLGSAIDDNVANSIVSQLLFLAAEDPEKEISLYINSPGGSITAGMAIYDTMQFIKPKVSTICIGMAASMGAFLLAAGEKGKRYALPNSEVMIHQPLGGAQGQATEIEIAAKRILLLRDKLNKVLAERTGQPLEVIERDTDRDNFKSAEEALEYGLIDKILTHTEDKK
Outline: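 FRET quenching reversal measured ClpP activation: 10 microg/mL B. subtilis ClpP at pH 8 with the FRET-FV decapeptide, read at 430 nm after 320 nm excitation. The 20-min minus 0-min signal was scaled between DMSO/no-enzyme wells and ADEP (5.8 microM final).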
Potency is the fitted concentration of half-maximal effect.

Compound	Potency	activity change, negative = active [%]
Cc1nccn1-c1ccc(NC(=O)[C@H]2O[C@@H](n3ccc(=O)[nH]c3=O)[C@H](O)[C@@H]2O)cc1		2.72
COc1ccc(-c2nc(=N)sn2-c2ccccc2)cc1		-2.14
O=C1NC[C@H](CCCCN2C[C@H](Cc3ccccc3)N(Cc3ccccc3)C(=O)C2=O)N(CCc2ccc(O)cc2)C1=O		1.04
O=C1CC2(CCCC2)Oc2ccc(Cl)cc21		4.22
COc1ccc(-c2cc(NC=O)c3ncc(-c4ccccc4)n3c2)cc1OC		-27.2
CCCCOc1ccc(C(=O)NO)cc1		1.01
COc1cc([N+](=O)[O-])ccc1NC(=O)CN1CCCC1		-1.92
CCCCc1c(-c2ccc(Br)cc2)ncn1CCc1ccccc1OC		1.63
O=C(NCc1ccccn1)[C@@H]1CCCN1C(=O)[C@@H]1CCCN1C(=O)c1ccccc1		2.16
CCOc1ccc2nc(N3CCCN(C(=O)Nc4ccccc4C)CC3)c(C#N)cc2c1		-2.23
CS(=O)(=O)/C(C#N)=C/c1cccn1S(=O)(=O)c1ccc([N+](=O)[O-])cc1		-2.66
CCc1c(-c2ccc(F)cc2)ncn1Cc1cccc(-c2ccccc2)c1		-16.7
CS(=O)(=O)c1ccc(-c2nnc(NC(=O)c3ccc4c(c3)OCCO4)o2)cc1		-16.1
Cc1ccc(C(=O)OC(C)CN2CCOCC2)cc1 (stereo not drawn)	39.8 µM (active)	
CN(C)CCCNC(=O)c1ccc2[nH]c3ccccc3c2c1	12.6 µM (active)	
Cc1cc(Br)cn2c(Cc3ccccc3C(F)(F)F)c(-c3ccc(Cl)cc3)nc12		-2.87
CCC1(CC)Cc2ccccc2-c2nc3ccccc3c(=O)n21		-1.31
Cc1nc2c(OCC(=O)C(C)(C)C)cccn2c1N(C)Cc1cccs1		-7.89
CC=CCn1c(SCCCc2ccccc2)nc2c1c(=O)[nH]c(=O)n2C		-0.218
CCc1nc2c(OCCOc3ccccc3)cccn2c1N(C)C(=O)c1ccc(OC)cc1		-0.66
CCn1c2ccccc2c2cc(NC(=O)COc3ccc(C)cc3C)ccc21		-24.8
O=C(COc1ccc2c3c(c(=O)oc2c1)CCC3)NC1CCCCC1	14.1 µM (active)	
O=C(Nc1cccc(OCC(=O)N2CCOCC2)c1)C1CCCCC1		-2.02
CCOC(=O)[C@]12CCC=C1N(Cc1cccc3ccccc13)C(=O)[C@H](CC(=O)NCc1cccc(C(F)(F)F)c1)C2		-21.3
O=C1NC[C@H](CCCCN2C[C@H](Cc3ccc(O)cc3)N(CC3CCCCC3)C(=O)C2=O)N(CCc2ccccc2)C1=O		1.1

Compound	Potency	activity change, negative = active [%]
Cn1c(=O)c2cc(NC(=O)NCCc3cccs3)ccc2n1Cc1cccc(C(F)(F)F)c1		4.93
O=C(COC(=O)c1ncc(Cl)c(Cl)c1Cl)NCc1ccccc1		-0.246
O=C(Nc1ccccc1)c1ccccc1OCc1ccccc1		-4.41
COC(=O)c1ccc2nc(C3CCCCC3)c(Cc3cccc(F)c3)n2c1		-13.5
O=C(Cc1c(O)c2ccccc2[nH]c1=O)NCc1ccccc1	20 µM (active)	
Cc1nc2cccnc2nc1C		0.763
c1ccc(-c2c[nH]c(-c3ccccc3)c2)cc1	20 µM (active)	
COCCNc1nc(-c2ccccc2)nc2c1oc1ccccc12		-0.339
NS(=O)(=O)c1ccc(NC(=O)COC(=O)C2(c3ccc(F)cc3)CCCC2)cc1	28.2 µM (active)	
COCC(C)NC(=O)c1ccc(Cl)c(Cl)c1 (stereo not drawn)	14.1 µM (active)	
COc1ccccc1CNC(=O)c1cc(-c2cc(F)ccc2OC)n[nH]1		-5.92
O=c1cc(O)nc(SCc2ccccc2Cl)[nH]1	28.2 µM (active)	
CCOC(=O)[C@H]1Nc2ccc(Cl)cc2[C@@H]2[C@H]1C1CC(c3ccccc31)N2C(=O)OCc1ccccc1 (stereo partly drawn)		-6.04
CSc1ccccc1-c1nnc(NC(=O)c2ccc3c(c2)OCCO3)o1		4.31
CC(C)OCCCNc1ncnc2c1[nH]c1ccc(F)cc12	15.8 µM (active)	
CCCC(=O)Nc1cc2nn(-c3ccccc3)nc2cc1C		2.89
COc1ccc(CC(N)c2csc(NC(=O)Nc3ccc(C(C)C)cc3)n2)cc1 (stereo not drawn)		-0.479
CC(C)(C)c1cc(=O)n2c(nc3ccccc32)[nH]1	15.8 µM (active)	
CC1(C(=O)NS(=O)(=O)c2ccccc2Cl)CCN1C(=O)c1cccc(F)c1 (stereo not drawn)		-2.25
CCOC(=O)c1c(C)c(C(=O)NCCc2ccc(S(N)(=O)=O)cc2)c(C)n1CC		-24.6
COc1ccc(CCNC(=O)CSc2nc(C)nc3c2oc2ccccc23)cc1OC		1.33
COCCCn1c(C(=O)NC2CCCCC2)cc2c(=O)n3cccc(C)c3nc21		3.95
O=C(NCc1ccc(F)cc1)c1ccc(Cn2c(SCc3ccc(F)cc3)nc3cccnc32)cc1	28.2 µM (active)	
O=C(Nc1cccc2ccccc12)c1[nH]c(-c2ccccc2)c2c1C(=O)N(C1CC1)C2=O		1.62
C=C1C=C(C(F)F)n2ncc(C(=O)NCCc3ccccc3OC)c2N1		-9.27

Compound	Potency	activity change, negative = active [%]
CCOC(=O)[C@]12CCC=C1N(CCC1=CCCCC1)C(=O)[C@H](CC(=O)NCc1ccc(C)o1)C2		0.969
CCc1c(C)nc2cc(C)[nH]n2c1=O	22.4 µM (active)	
CCN1CCN(c2ccc(/C=C/c3ccnc4ccccc34)cc2)CC1		-1.67
Cc1nc2c(C(=O)NCc3ccc4c(c3)OCO4)c[nH]n2c(=O)c1Cc1ccccc1F	31.6 µM (active)	
COc1ccc(/C=C/c2ccccn2)cc1OC		4.51
O=C(NCc1ccccc1)c1ccc2c(c1)nc1n2CCCCC1		-5.59
COC(=O)c1cnn2c(C(F)(F)F)cc(-c3ccco3)nc12	28.2 µM (active)	
CCC(C)CN1C(=O)CN(S(C)(=O)=O)CC1(C)C(=O)Nc1ccc2c(c1)OCCO2 (stereo not drawn)		-2.44
CCc1c(C)nc2cc(-c3cccs3)[nH]n2c1=O	22.4 µM (active)	
OCCC#Cc1ccc(N2C(c3ccsc3)=Cc3ccc(F)cc3C2c2c[nH]c3ccccc23)cc1 (stereo not drawn)		2.41
CN(C)c1ccc(/C=C/c2sc3ccccc3[n+]2CCCCBr)cc1		0.0357
CN1CCN(C(=O)c2ccc(-c3cc4nc(NCc5cccnc5)n(C)c(=O)c4s3)cc2)CC1		4.86
O=C(NC(c1ccc(-c2ccccc2)cc1)c1cnccn1)C1CCN(CCOc2ccc(Cl)cc2Cl)CC1 (stereo not drawn)		-2.84
CN(CCOc1ccccc1)C(=O)c1cc(-c2ccco2)nc2ccccc12		4.34
O=c1c2[nH]c3ccc(Cl)cc3c2ncn1Cc1ccccn1		-14.7
CCOc1ccc(Cl)cc1-c1cc(C(=O)NCc2cccs2)[nH]n1		0.129
COc1ccc(-c2cn[nH]c2-c2ccc(OC)cc2)cc1		-8.81
O=C1C[C@H]2C=CCc3cccc(c32)CN1Cc1ccccc1		-2.81
Cc1cc[n+](C2CCCCC2)cc1		-7.91
COc1ccc(/C=N/NC(=O)CNC(=O)c2ccc(S(=O)(=O)N3CCCC3)cc2)c(OC)c1		-0.301
CCc1nc2c(OCc3ccc(F)c(F)c3)cccn2c1N(C)C(=O)c1ccco1		-1.58
COc1cccc(N(CC(=O)Nc2cccc(F)c2)S(C)(=O)=O)c1		-0.426
COC(=O)Cc1ccc(OC2(C)CCN(Cc3ccc4c(c3)OCCO4)C2)cc1 (stereo not drawn)		-7.62
COc1ccc(Cn2ccn(CC(=O)Nc3cc(C)ccc3C)c(=O)c2=O)cc1		-1.9
Cc1ccccc1CN1CCN(CC(=O)NCc2ccccn2)C1=O		-0.209

Compound	Potency	activity change, negative = active [%]
Oc1ccc(Br)cc1C1C=C(c2ccc3c(c2)OCO3)NC(c2ccc(Cl)cc2)N1 (stereo not drawn)		0.41
CN(C)CCCOc1ccc(-c2ccc3nccn3c2)cn1		-24.3
CCn1c(=O)c2cc(C(=O)Nc3cccc(C(C)=O)c3)sc2c2ccccc21		-5.57
COc1ccc(NC(=O)c2cc(-c3ccc(C)o3)nc3ccccc23)cc1		-0.804
CCOc1ccc(-c2nnc(-c3ccco3)o2)cc1	8.91 µM (active)	
CC1(C(=O)NS(=O)(=O)c2ccccc2)CCN1C(=O)c1ccccc1 (stereo not drawn)		-1.98
CCCCC[C@H](C)N1C[C@@H](COCc2ccccc2)Oc2cc(N3CC[C@@H](N(C)C)C3)ccc2S1(=O)=O		-20.4
NS(=O)(=O)c1ccc(NC(=O)CSc2nnc3c(n2)[nH]c2ccccc23)cc1		1.35
CCOC(=O)CC(=O)CSc1nc(-c2ccccc2)cc(-c2ccc(Cl)cc2)c1C#N		57.6
O=C(O)c1ccc(Cn2c(SCc3ccc(F)cc3)nc3ccncc32)cc1		-6.24
COc1ccc(Cl)cc1NC(=O)C(C)N1CCc2ccccc21 (stereo not drawn)	28.2 µM (active)	
CC(=O)OCC(C)n1c(=O)c2ccccc2n1C(C)=O (stereo not drawn)		7.13
CC(C)(C)NC(=O)C(c1ccco1)N(Cc1ccc2c(c1)OCO2)C(=O)Cn1nnc2ccccc21 (stereo not drawn)		-0.906
COc1ccc(NC(=O)CN(C)C(=O)c2cc(-c3ccc(C)o3)nc3ccccc23)cc1	25.1 µM (active)	
CN(C)c1ccc(-c2nnc(-c3cccnc3)o2)cc1		0.624
Cc1cc(NCc2ccco2)n2c(nc3ccccc32)c1C#N	28.2 µM (active)	
Cc1ccc(C)c(C(O)c2ncc(-c3cccc4ccccc34)[nH]2)c1 (stereo not drawn)		4.92
COc1cccc(C(=O)Nc2ccc(NC(=O)c3ccco3)cn2)c1	14.1 µM (active)	
Cc1cc(OCC(=O)NCC(O)c2ccccc2)c2c(C)c(C)c(=O)oc2c1 (stereo not drawn)		3.71
CCc1nc2c(OCCOc3ccc(F)cc3)cccn2c1N(C)C(=O)c1ccccc1F		0.272
COc1ccc2sc(-c3ccccc3OC)c(-c3ccc(OCCN4CCCC4)cc3)c2c1		-7.61
CCCOc1ccc(F)cc1-c1cc(C(=O)Nc2ccc(F)cc2)[nH]n1		-0.0166
O=C(Cn1nc(C(F)(F)F)c2c1CCC2)NCc1ccc(F)cc1		-1.32
